# Laboratory results published in PubChem BioAssay (NCATS).
# Values joined by “and” are separate entries in the source; they are usually repeats but may differ in a detail not shown here. Equal values may be shown once. Inconclusive results are not listed. A call without a number means that no potency is given here. Where a structure was tested more than once in an assay, its records may differ in their call. Active and inactive are the calls of the source. Unless noted, calls follow the shape of the dose curve; as a rule, active = well fitted inhibition curve with a large enough effect; inconclusive = small, poorly fitted or top-dose-only effect; inactive = flat fitted curve, though single readings scatter.
# Legend:
# [1] = target: Vitamin D3 receptor (Homo sapiens) (UniProt P11473); experiment: qHTS assay for small molecule agonists of vitamin D receptor signaling (AID 588543; calls by dose curve)
# Vitamin D3 receptor (Homo sapiens), sequence (P11473 whole entry, looked up): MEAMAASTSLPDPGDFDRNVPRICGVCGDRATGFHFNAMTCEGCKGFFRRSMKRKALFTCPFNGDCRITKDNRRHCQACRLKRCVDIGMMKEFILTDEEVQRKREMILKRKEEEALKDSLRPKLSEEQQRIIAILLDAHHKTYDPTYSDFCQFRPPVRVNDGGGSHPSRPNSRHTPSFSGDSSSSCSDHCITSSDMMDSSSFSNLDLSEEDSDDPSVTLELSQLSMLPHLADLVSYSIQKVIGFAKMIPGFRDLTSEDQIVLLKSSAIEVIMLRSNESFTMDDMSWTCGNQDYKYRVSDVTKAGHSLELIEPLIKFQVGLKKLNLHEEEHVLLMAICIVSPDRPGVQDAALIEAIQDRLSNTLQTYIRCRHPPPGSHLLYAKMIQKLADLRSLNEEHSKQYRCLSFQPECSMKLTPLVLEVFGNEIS
# Procedure, shortened: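 GeneBLAzer VDR-UAS-bla HEK293T cells in 2% charcoal-stripped FBS medium were dosed with compound titrations for 16 h at 37 °C; CCF4 β-lactamase readout (405 nm ex, 460/530 nm em). EC50 and efficacy from Hill fits, normalized to 50 nM calcitriol (100%) and DMSO (0%).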
# [2] = target: Thyroid hormone receptor beta (Homo sapiens) (UniProt P10828); experiment: qHTS assay for small molecule agonists of thyroid hormone receptor beta signaling (AID 588545; calls by dose curve)
# Thyroid hormone receptor beta (Homo sapiens), sequence (P10828 whole entry, looked up): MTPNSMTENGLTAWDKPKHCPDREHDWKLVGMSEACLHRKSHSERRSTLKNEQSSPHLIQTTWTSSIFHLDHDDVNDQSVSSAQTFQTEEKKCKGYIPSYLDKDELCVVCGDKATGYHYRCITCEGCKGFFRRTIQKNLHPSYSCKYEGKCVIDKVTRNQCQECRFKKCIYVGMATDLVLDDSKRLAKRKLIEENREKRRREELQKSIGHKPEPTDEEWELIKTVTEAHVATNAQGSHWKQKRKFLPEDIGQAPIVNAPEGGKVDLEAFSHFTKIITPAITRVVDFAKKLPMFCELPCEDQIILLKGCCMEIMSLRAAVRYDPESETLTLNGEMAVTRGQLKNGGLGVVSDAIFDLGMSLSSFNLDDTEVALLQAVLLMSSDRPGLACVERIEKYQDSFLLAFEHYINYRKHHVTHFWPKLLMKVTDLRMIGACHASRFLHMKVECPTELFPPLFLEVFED
# Procedure, shortened: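 Compounds were tested as agonists in TR-UAS-bla-GripTite HEK 293 cells. After 18 hrs at 37 C, CCF4 substrate was added and fluorescence read after 2 hrs at room temperature.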
# [3] = target: Thyroid hormone receptor beta (Homo sapiens) (UniProt P10828); experiment: qHTS assay for small molecule antagonists of thyroid hormone receptor beta signaling (AID 588547; active = well fitted inhibition curve with a large enough effect in the signal ratio, with a control signal flat, not every such curve was filed as active; the % refers to the signal ratio;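 also: cells stimulated with 0.4 nM T3 agonist during compound exposure; series mostly up to about 77 µM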); details: TR-UAS-bla HEK293, beta-lactamase ratio, antagonist mode, 18 h
# Procedure, shortened: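 TR-UAS-bla GripTite HEK293 cells in 2% charcoal/dextran FBS medium were preincubated 4 h at 37 C, given compound (0.59 nM to 92 uM) plus 0.4 nM T3 (final) for 18 h, then CCF4 for 2 h at RT; Hill fit gave IC50.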
# [4] = target: Voltage-gated inwardly rectifying potassium channel KCNH2 (Homo sapiens) (UniProt Q12809); experiment: qHTS Assay for Small Molecule Inhibitors of the Human hERG Channel Activity (AID 588834);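 also: lower thallium flux fluorescence means stronger hERG block; nearly all actives have a fitted effect of over 50% in size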; also: potency is read from the fitted curve at half-maximal effect
# Voltage-gated inwardly rectifying potassium channel KCNH2 (Homo sapiens), sequence (Q12809 whole entry, looked up): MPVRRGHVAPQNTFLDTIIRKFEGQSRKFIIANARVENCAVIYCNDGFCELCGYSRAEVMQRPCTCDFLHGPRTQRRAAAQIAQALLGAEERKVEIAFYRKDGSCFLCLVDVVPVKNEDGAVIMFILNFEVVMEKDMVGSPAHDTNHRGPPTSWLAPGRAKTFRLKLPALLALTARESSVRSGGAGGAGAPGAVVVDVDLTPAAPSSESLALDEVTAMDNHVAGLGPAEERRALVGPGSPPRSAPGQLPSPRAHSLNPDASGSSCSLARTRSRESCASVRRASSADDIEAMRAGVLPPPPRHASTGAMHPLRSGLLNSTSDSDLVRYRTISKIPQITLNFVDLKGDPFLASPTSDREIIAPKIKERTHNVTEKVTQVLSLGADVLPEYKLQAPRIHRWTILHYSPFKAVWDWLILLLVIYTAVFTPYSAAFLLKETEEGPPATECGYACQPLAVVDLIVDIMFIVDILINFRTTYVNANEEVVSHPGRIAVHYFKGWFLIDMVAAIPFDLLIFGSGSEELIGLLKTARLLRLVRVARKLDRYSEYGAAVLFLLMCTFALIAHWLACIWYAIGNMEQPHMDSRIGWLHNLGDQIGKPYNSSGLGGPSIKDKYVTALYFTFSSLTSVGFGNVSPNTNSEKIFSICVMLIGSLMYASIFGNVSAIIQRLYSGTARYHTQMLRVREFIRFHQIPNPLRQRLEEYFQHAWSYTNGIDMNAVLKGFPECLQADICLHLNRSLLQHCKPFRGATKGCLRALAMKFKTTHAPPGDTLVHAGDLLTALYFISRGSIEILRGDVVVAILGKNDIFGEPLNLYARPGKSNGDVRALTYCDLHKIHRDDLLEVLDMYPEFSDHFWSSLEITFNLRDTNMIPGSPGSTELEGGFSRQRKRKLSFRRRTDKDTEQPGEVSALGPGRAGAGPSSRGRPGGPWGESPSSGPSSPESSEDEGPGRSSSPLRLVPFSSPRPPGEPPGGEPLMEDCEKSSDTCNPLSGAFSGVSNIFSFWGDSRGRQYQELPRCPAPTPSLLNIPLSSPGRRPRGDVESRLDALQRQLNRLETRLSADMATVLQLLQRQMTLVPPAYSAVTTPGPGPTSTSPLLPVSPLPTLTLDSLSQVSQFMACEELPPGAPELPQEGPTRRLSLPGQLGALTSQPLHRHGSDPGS
# Procedure, shortened: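 U2OS cells transduced with hERG via BacMam (MOI ~100), plated 2000/well, loaded with FluxOR thallium dye, compound ~10 min, then stimulation buffer; fluorescence decrease read kinetically; AC50 from Hill fits.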
# [5] = qHTS assay for small molecule antagonists of retinoid X receptor alpha signaling (AID 588546; active = well fitted inhibition curve with a large enough effect in the signal ratio, with a control signal flat, not every such curve was filed as active; the % refers to the signal ratio;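 also: cells stimulated with 9-cis-retinoic acid as agonist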); details: HEK293T RXRa-UAS-bla, beta-lactamase ratio, antagonist mode; measured here: W530 green channel, cytotoxicity proxy
# Procedure, shortened: (§1)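 Beta-lactamase reporter inhibition, read as CCF4 fluorescence ratio (ex 405, em 460/530 nm) after 2 h at RT. HEK293T UAS-bla cells, 2500/well, were stimulated with 9-cis-RA at 500 or 100 nM final alongside test compound for 18 h at 37 C.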
# [6] = target: Retinoic acid receptor RXR-alpha (Homo sapiens) (UniProt P19793); experiment: as above; details: HEK293T RXRa-UAS-bla, beta-lactamase ratio, antagonist mode
# Retinoic acid receptor RXR-alpha (Homo sapiens), sequence (P19793 whole entry, looked up): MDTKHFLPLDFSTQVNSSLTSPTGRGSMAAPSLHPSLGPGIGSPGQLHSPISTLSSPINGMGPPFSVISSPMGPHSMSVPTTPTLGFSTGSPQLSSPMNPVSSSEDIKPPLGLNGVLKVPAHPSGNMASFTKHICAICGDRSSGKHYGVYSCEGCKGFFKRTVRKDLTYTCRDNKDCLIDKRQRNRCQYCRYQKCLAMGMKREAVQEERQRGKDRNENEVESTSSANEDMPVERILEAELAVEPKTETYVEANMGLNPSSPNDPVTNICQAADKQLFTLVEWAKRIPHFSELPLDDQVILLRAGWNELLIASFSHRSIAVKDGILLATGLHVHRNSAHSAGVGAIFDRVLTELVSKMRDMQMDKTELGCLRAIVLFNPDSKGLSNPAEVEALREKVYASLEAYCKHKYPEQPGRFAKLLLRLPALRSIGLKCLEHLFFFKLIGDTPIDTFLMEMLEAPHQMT
# Procedure, shortened: as §1
# [7] = target: Luciferin 4-monooxygenase (Photinus pyralis) (UniProt P08659); experiment: Biochemical firefly luciferase enzyme assay for NPC (AID 624030); also: nearly all actives have a fitted effect of over 70% in size; also: potency is read from the fitted curve at half-maximal effect
# Luciferin 4-monooxygenase (Photinus pyralis), sequence (P08659 whole entry, looked up): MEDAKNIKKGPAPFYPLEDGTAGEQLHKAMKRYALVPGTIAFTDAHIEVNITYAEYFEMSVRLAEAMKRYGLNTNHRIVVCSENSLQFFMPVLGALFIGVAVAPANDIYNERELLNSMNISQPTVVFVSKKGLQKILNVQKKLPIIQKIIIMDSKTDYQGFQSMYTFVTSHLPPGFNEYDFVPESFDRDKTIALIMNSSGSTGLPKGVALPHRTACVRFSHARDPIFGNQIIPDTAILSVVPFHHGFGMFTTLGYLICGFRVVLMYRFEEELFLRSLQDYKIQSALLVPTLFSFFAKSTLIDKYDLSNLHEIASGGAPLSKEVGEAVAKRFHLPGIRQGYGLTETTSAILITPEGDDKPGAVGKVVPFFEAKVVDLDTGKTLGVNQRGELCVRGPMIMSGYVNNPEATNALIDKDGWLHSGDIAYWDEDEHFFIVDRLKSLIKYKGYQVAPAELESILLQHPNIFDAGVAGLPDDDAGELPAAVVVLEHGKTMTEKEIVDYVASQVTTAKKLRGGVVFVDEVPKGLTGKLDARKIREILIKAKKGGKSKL
# Procedure, shortened: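 Counter-screen for direct inhibition of the luciferase enzyme by approved-drug library compounds, run at 10 nM enzyme in 50 mM Tris acetate (final). Luminescence was read within 5 min of enzyme-buffer addition and normalized to PTC124 versus DMSO (0%).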
# [8] = qHTS assay for small molecule agonists of retinoid X receptor alpha signaling (AID 588544; calls by dose curve); details: HEK293T RXRa-UAS-bla, beta-lactamase reporter, 18 h; 530 nm emission
# [9] = target: Retinoic acid receptor RXR-alpha (Homo sapiens) (UniProt P19793); experiment: as above
smiles,measurement,setting,value
CN1CCC[C@H]1c1cccnc1,outcome,[1],inactive
same,outcome,[2],inactive
same,activity change % (negative = inhibition),[3],-9.11% (inactive) and 5.66% (inactive)
same,Potency,[4],inactive
CC(C)OC(=O)c1cc(C(=O)OC(C)C)cc([N+](=O)[O-])c1,outcome,[1],inactive
same,max response,[5],-0.986%
same,max response,[6],-4.84% (inactive)
same,activity change % (negative = inhibition),[3],6.57% (inactive)
same,Potency,[7],inactive
CC(C)NCC(O)COc1cccc2ccccc12 (stereo not given),outcome,[1],inactive
same,max response,[8],16.9% and 0.479%
same,outcome,[9],inactive
same,outcome,[2],inactive
same,max response,[5],8.19%
same,max response,[6],-18.2% (inactive)
same,activity change % (negative = inhibition),[3],-9.73% (inactive) and -17.8% (inactive)
O=C(O)c1cc(O)c(O)c(O)c1,outcome,[1],inactive
same,max response,[8],4.26%
same,outcome,[9],inactive
same,outcome,[2],inactive
same,max response,[5],3.69%
same,max response,[6],-2.74% (inactive)
same,activity change % (negative = inhibition),[3],-16.5% (inactive)
same,Potency,[4],inactive
same,Potency,[7],inactive
C#C[C@]1(O)CC[C@H]2[C@@H]3CCc4cc(O)ccc4[C@H]3CC[C@@]21C,outcome,[2],inactive
same,activity change % (negative = inhibition),[3],-23% (inactive)
same,Potency,[4],inactive
S=c1[nH]c2ccccc2s1,outcome,[1],inactive
same,max response,[8],-3.92%
same,outcome,[9],inactive
same,outcome,[2],inactive
same,max response,[5],0.276% and 7.73%
same,max response,[6],18% (inactive) and -15.5% (inactive)
same,activity change % (negative = inhibition),[3],-9.82% (inactive) and 10.5% (inactive)
same,Potency,[4],inactive
N=C(N)SCCc1ccc(CCSC(=N)N)cc1,Potency,[4],inactive
c1ccc2sc(SSc3nc4ccccc4s3)nc2c1,outcome,[1],inactive
same,max response,[8],3.36% and -4.21%
same,outcome,[9],inactive
same,outcome,[2],inactive
same,max response,[5],-0.16% and -14.1%
same,max response,[6],0.434% (inactive) and -6.61% (inactive)
same,activity change % (negative = inhibition),[3],20.1% (inactive) and 3.58% (inactive)
same,Potency,[4],inactive
same,Potency,[7],inactive
CC(=O)SCC[N+](C)(C)C,Potency,[4],inactive
O=C(OCc1ccccc1)c1ccccc1,outcome,[1],inactive
same,max response,[8],2.86%
same,outcome,[9],inactive
same,outcome,[2],inactive
same,max response,[5],-18.5%
same,max response,[6],-1.47% (inactive)
same,activity change % (negative = inhibition),[3],12.6% (inactive)
same,Potency,[4],inactive
Nc1ccc(O)c(C(=O)O)c1,outcome,[1],inactive
same,max response,[8],-5.65% and -3.05%
same,outcome,[9],inactive
same,max response,[5],7.86% and -11.8%
same,max response,[6],19.2% (inactive) and -15.8% (inactive)
same,Potency,[4],inactive
O=C1CN(/N=C/c2ccc([N+](=O)[O-])o2)C(=O)N1,outcome,[1],inactive
same,outcome,[2],inactive
same,max response,[5],9.13%
same,max response,[6],25.9% (inactive)
same,Potency,[4],inactive
same,Potency,[7],inactive
Nc1ccc(O)c([N+](=O)[O-])c1,outcome,[1],inactive
same,max response,[8],-11.3%
same,outcome,[9],inactive
same,outcome,[2],inactive
same,max response,[5],-7.08% and 0.284%
same,max response,[6],32% (inactive) and 10.1% (inactive)
same,activity change % (negative = inhibition),[3],3.22% (inactive) and -23.9% (inactive)
same,Potency,[4],inactive
Nc1ccc([N+](=O)[O-])cc1O,outcome,[1],inactive
same,max response,[8],5.77%
same,outcome,[9],inactive
same,outcome,[2],inactive
same,max response,[5],3.08% and -8.59%
same,max response,[6],-3.43% (inactive) and -7.43% (inactive)
same,activity change % (negative = inhibition),[3],10% (inactive) and 1.31% (inactive)
same,Potency,[4],inactive
same,Potency,[7],inactive
O=c1cc(-c2ccccc2)oc2ccccc12,outcome,[1],inactive
same,max response,[8],18.8%
same,outcome,[9],inactive
same,outcome,[2],inactive
same,max response,[5],-11.8%
same,max response,[6],-22.5% (inactive)
same,activity change % (negative = inhibition),[3],-4.06% (inactive) and 9.92% (inactive)
same,Potency,[4],inactive
same,Potency,[7],20.9 µM (active)
O=C(O)[C@H](CC(=O)N1C[C@H]2CCCC[C@H]2C1)Cc1ccccc1,Potency,[4],inactive
same,Potency,[7],inactive
O=C(O)c1cc(=O)c2ccccc2[nH]1,Potency,[4],inactive
CO[C@H]1C[C@@H]2CC[C@@H](C)[C@@](O)(O2)C(=O)C(=O)N2CCCC[C@H]2C(=O)O[C@H]([C@H](C)C[C@@H]2CC[C@@H](O)[C@H](OC)C2)CC(=O)[C@H](C)C=C(C)[C@@H](O)[C@@H](OC)C(=O)[C@H](C)C[C@H](C)/C=C/C=CC=C1C,Potency,[4],inactive
O=C1NC(O)=NC1(c1ccccc1)c1ccccc1,Potency,[4],inactive
Cc1cc(NC(=O)Nc2ccc3c(ccn3C)c2)sn1,Potency,[4],inactive
COc1ccccc1CNCCCCCCNCCCCCCCCNCCCCCCNCc1ccccc1OC,Potency,[4],inactive
O=c1[nH]c2cc(C(F)(F)F)ccc2n1-c1cc(C(F)(F)F)ccc1O,Potency,[4],inactive
O=C(O)CCCC[C@@H]1CCSS1,Potency,[4],inactive
C[N+](C)(CCCCCC[N+](C)(C)CCCN1C(=O)c2cccc3cccc(c23)C1=O)CCCN1C(=O)c2cccc3cccc(c23)C1=O,Potency,[4],inactive
Cn1cc(C2=C(c3ccc(Cl)cc3Cl)C(=O)NC2=O)c2ccccc21,Potency,[4],2.51 µM (active)
C#CCN1C(C)=C(C(=O)OC)C(c2cccc([N+](=O)[O-])c2)C(C(=O)OCC)=C1C (stereo not given),Potency,[4],inactive
CC(C(=O)O)c1ccc2c(c1)[nH]c1ccc(Cl)cc12 (stereo not given),Potency,[4],inactive
Nc1ccc(C(=O)O)c(O)c1,Potency,[4],inactive
same,Potency,[7],inactive
c1ccc(-c2ccccn2)nc1,Potency,[4],inactive
C=CCN1C(=O)C(CC(C)C)NC1=S (stereo not given),Potency,[4],inactive
same,Potency,[7],inactive
CCCCCCCCCCCCCCCCCC(=O)OC(CC(=O)O)C[N+](C)(C)C (stereo not given),Potency,[4],inactive
C[C@@H](NC(=O)/C(C#N)=C/c1ccc(O)c(O)c1)c1ccccc1,Potency,[4],inactive
NCCCCC(=O)O,Potency,[4],inactive
Cc1c(C(=O)O)c(O)cc2c1C(=O)c1c(O)c([C@@H]3O[C@H](CO)[C@@H](O)[C@H](O)[C@H]3O)c(O)c(O)c1C2=O,Potency,[4],inactive
O=C(O)/C=C/C(O)c1ccc(Cl)cc1 (stereo not given),Potency,[4],inactive
same,Potency,[7],inactive
Brc1c(Br)c(Br)c2n[nH]nc2c1Br,Potency,[4],inactive
NCCSSCCN,Potency,[4],inactive
NC(=O)C(=O)O,Potency,[4],inactive
NO,Potency,[4],inactive
CN(C)c1ccc(C(=C2C=CC(=[N+](C)C)C=C2)c2ccccc2)cc1,Potency,[4],7.08 µM (active)
CCCCC/C=C\CC(O)/C=C/c1cccc(CC(O)CCCCO)n1 (stereo not given),Potency,[4],inactive
C=CC(N)CCC(=O)O (stereo not given),Potency,[4],inactive
same,Potency,[7],inactive
CC[C@H]1OC(=O)[C@H](C)C(=O)[C@H](C)[C@@H](O[C@@H]2O[C@H](C)C[C@H](N(C)C)[C@H]2O)[C@](C)(OC)C[C@@H](C)C(=O)[C@H](C)[C@H]2N(CCCCn3cnc(-c4cccnc4)c3)C(=O)O[C@]12C,Potency,[4],inactive
COC(=O)[C@H]1[C@H]2C[C@@H]3c4[nH]c5cc(OC)ccc5c4CCN3C[C@H]2C[C@@H](OC(=O)/C=C/c2cc(OC)c(OC)c(OC)c2)[C@@H]1OC,Potency,[4],7.94 µM (active)
O=C(O)COc1ccc(C(=O)c2cccs2)c(Cl)c1Cl,Potency,[4],inactive
same,Potency,[7],inactive
Cn1c(=O)c2[nH]c(-c3ccccc3)nc2n(C)c1=O,Potency,[4],inactive
